Screens as filed in PubChem BioAssay.
This excerpt belongs to a sample that is enriched for hits.
ROC1-CUL1 inh: human ROC1-CUL1 E3 ligase inhibition | P62877+Q13616 | in vitro K48 di-Ub FRET, acceptor:donor ratio, 45 min | inhibition, % at 10 µM | 0.6% of 140,000 active | AID 1347404; in the data active = inhibition above about 25%
Target sequence (P62877 whole entry, looked up): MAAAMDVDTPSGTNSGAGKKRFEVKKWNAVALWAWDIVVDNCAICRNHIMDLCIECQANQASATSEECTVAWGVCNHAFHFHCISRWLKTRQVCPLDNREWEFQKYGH
Target sequence (Q13616 whole entry, looked up): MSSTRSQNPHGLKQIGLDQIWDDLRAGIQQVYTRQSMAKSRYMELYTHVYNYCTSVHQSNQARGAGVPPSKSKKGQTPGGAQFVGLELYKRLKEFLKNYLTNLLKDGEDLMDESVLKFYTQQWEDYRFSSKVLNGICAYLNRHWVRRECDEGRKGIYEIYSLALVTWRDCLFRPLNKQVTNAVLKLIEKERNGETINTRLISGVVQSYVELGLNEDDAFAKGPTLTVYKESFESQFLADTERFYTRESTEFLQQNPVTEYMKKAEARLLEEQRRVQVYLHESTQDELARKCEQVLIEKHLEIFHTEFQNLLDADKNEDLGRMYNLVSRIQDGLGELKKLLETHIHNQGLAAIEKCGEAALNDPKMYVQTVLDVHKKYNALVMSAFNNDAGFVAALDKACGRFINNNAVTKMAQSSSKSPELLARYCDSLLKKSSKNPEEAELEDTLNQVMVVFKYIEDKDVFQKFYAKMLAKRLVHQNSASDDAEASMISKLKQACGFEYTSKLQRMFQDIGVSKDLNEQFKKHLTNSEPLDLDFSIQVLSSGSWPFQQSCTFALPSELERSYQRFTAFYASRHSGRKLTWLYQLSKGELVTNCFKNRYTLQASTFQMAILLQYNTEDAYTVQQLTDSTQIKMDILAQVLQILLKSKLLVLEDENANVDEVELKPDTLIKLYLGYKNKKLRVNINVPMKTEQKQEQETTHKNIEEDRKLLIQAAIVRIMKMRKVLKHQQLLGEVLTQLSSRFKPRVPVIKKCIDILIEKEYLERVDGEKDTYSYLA
* marks the source's active call; other numbers are inactive results.

SMILES | ROC1-CUL1 inh
COc1cccc(N2C(=O)/C(=C/c3ccc(O)cc3)SC2=S)c1 | 8
O=C(Nc1ccc(Cl)cn1)c1sc2ccccc2c1O | -12
Cc1ccsc1/C=C1/C(=O)NC(=S)N(c2cccc(Cl)c2Cl)C1=O | 54*
CCN(CC)c1ccc(/C=N\NC(=O)CSc2nc(C)cc(C)n2)c(O)c1 | -1
CN(CC1CCCN(CCc2ccc(Cl)cc2)C1)C(=O)Cn1cncn1 (stereo not given) | 6
CC(C)N1C(=O)/C(=C/c2ccc3c(c2)OCO3)C(=O)N(Cc2ccco2)C1=O | 102*
CCNC(=O)C1CCN(S(=O)(=O)c2ccc(SC)cc2)CC1 | -3
O=c1ccccc2c(/C=C/c3ccc(Cl)cc3Cl)nn(-c3ccccc3)c12 | 26*
C=CCOc1c(Br)cc(CNc2nccs2)cc1OCC | 10
O=C1c2ccccc2-c2nc3nsnc3nc21 | 87*
O=C(O)CCCCCN1C(=O)c2ccc3c4c(ccc(c24)C1=O)C(=O)N(CCCCCC(=O)O)C3=O | 7
Cc1cc(C)cc(NC(=O)CN2CCCCC2)c1 | 0
Cc1c(/C=C2\C(=N)N3N=C(C(F)(F)F)SC3=NC2=O)c2ccccc2n1Cc1ccc(F)cc1 | 4
Nc1cc(S(=O)(=O)O)cc(C(=O)O)c1O | 12
CCOC(=O)c1c(-c2ccccc2)csc1NC(=O)CSc1cc(C)c2ccccc2n1 | -1
Cc1cc2c3c(c1)C1C=CCC1C(c1ccc(Br)cc1)N3CC1CC=CC21 (stereo not given) | -5
CC1=NC2=C(C(=O)c3ccccc32)C(c2ccccc2F)C1C(N)=S (stereo not given) | 2
CC(=O)C(N=Nc1ccc(Br)cc1)C(C)=O | -6
CC(=O)Nc1ccc(N2N=C(C)CC2=O)cc1 | 28*
Cc1ccc(COc2ccc(Cl)cc2/C=C2\C(=O)NN(c3ccccc3)C2=O)cc1 | 9
CC12CN3CC(C)(CN(C1)C3c1ccccc1Cl)C2O (stereo not given) | -3
COc1cccc(C(=O)NC2CC(=O)N(Cc3ccc(F)cc3)C2)c1 (stereo not given) | 12
O=C(NCc1ccccc1Cl)c1ccsc1 | -5
CCN1C(=O)/C(=C/c2ccc(F)c(Br)c2)SC1=S | 2
N#CC1C(=N)Oc2n[nH]c(-c3ccc(-c4ccccc4)cc3)c2C1c1ccccn1 (stereo not given) | 31*
SMILES | ROC1-CUL1 inh
CSc1cccc(NC(=O)C(C)N2CCN(c3ccccc3F)CC2)c1 (stereo not given) | 10
CC(=O)N1/C(=C/c2ccccc2O)C(=O)c2cc(Br)ccc21 | 7
CCC1=NN2C(=N)/C(=C/c3ccc(-c4ccccc4Cl)o3)C(=O)N=C2S1 | 9
COC(=O)c1cc(-c2ccc(/C=C3/SC(=O)NC3=O)o2)ccc1Cl | -4
CC(C(=O)O)N1C(=O)/C(=C/c2ccc3c(c2)OCO3)SC1=S (stereo not given) | 3
Cc1ccc(N2C(=O)/C(=C/c3ccc(N4CCN(C)CC4)o3)C(=O)NC2=S)cc1 | -4
COC(=O)c1cc(-c2ccc(/C=C3/C(=O)NN(c4cccc(Br)c4)C3=O)o2)ccc1Cl | 5
CCCCSc1nnc2c(n1)OC(c1ccsc1)N(C(=O)CC)c1ccccc1-2 (stereo not given) | 11
COc1cc(/C=C2\SC(=Nc3cccc(Br)c3)NC2=O)ccc1OCC(=O)O | 30*
CC(C)=C1C(=O)NN(c2ccc(I)cc2)C1=O | 1
NC(=O)C(Br)C12CC3CC(CC(C3)C1)C2 (stereo not given) | 1
CC(C)c1ccc2c(c1)C(OCCN1CCN(C3Cc4ccc(F)cc4Sc4ccc(C(C)C)cc43)CC1)Cc1ccc(F)cc1S2 (stereo not given) | -10
CN1C(=O)C2(C)Cc3ccccc3C1(c1ccccc1)O2 (stereo not given) | 9
OCCn1c2ccccc2c2nc3ccccc3nc21 | -5
Cc1ccccc1NC(=O)CN1C(=O)S/C(=C\c2ccc(-c3cc(C(=O)O)ccc3C)o2)C1=O | -1
COCC1CCCN(C2CCN(c3ccc(NC(=O)CCCCc4ccccc4)cc3)CC2)C1 (stereo not given) | 6
COc1cc(/C=C2/C(=O)N(c3ccc(S(=O)(=O)O)cc3)N=C2C)ccc1OC(=O)c1cccs1 | 56*
CC(C)(C)C(N)CCc1ccc(Cl)cc1Cl (stereo not given) | 8
CN(C)CCOc1cccc(CN(Cc2ccccn2)C(=O)C2CCCO2)c1 (stereo not given) | 6
Cc1ccc(/C=N/NC(=O)CSc2nc3ccccc3n2C)o1 | 0
COc1cc(NCCCCCCCN)c2ncccc2c1 | -3
Cc1ccc(N2C(=O)/C(=C/c3cc(C)n(-c4ccccc4)c3C)C(=O)N(c3ccccc3)C2=S)cc1C | 0
Cc1ccc(N2NC(=O)/C(=C/c3cccc(Br)c3)C2=O)cc1 | -12
Cc1ccc(NC(=O)CN2C(=O)S/C(=C\c3cccn3-c3cccc(C(=O)O)c3)C2=O)c(C)c1 | 72*
CCOC(=O)C1=C(C)N=c2s/c(=C/c3ccc(-c4ccccc4C#N)o3)c(=O)n2C1c1cccs1 (stereo not given) | -4
SMILES | ROC1-CUL1 inh
O=C(Nc1ccc(-c2cccc(F)c2)cc1)C1CCCN(C(=O)c2ccoc2)C1 (stereo not given) | 92*
O=C(O)c1cc(NC2(c3ccccc3)C(=O)c3ccccc3C2=O)ccc1Cl | -2
COc1ccc(C2C3=C(N=c4s/c(=C/c5c[nH]c6ccccc56)c(=O)n42)c2ccccc2CC3)cc1OC (stereo not given) | -3
CCOc1cc(/C=C2/SC(=Nc3ccc4ccccc4c3)NC2=O)cc(Cl)c1OCC(=O)O | 99*
CC1=NN(c2ccc(C(=O)O)cc2)C(=O)/C1=C/c1cc(Br)ccc1OCc1ccccc1 | -1
CCOC(=O)C1(Cc2ccc(F)cc2F)CCCN(C(=O)c2ccoc2C)C1 (stereo not given) | -1
CCOC(=O)C1(C)CC(=Nc2cccc(C(=O)O)c2)C(=O)N1c1ccccc1 (stereo not given) | 3
CC(C)OC(=O)c1ccc(Cn2nnc3sc4c(c3c2=O)CCCC4)cc1 | 44*
COC(=O)c1sc(NC(=O)COc2ccccc2F)nc1C | 15
CC(C)c1ccc(N2C(=O)/C(=C/c3ccc(Sc4ccccc4)o3)C(=O)NC2=S)cc1 | 97*
COc1cc(C2c3c(n[nH]c3-c3ccccc3)OC(=N)C2C#N)cc(OC)c1OC (stereo not given) | -11
CCN(CC)c1nc(C)nc2ccccc12 | 1
CN(C)c1cc[n+](Cc2ccccn2)cc1 | 0
CN1C(=O)/C(=C/c2ccc(N3CCCC3)cc2)C(=O)NC1=S | 13
CCOC(=O)C1C(=N)OC2=C(C(=O)CC(C)C2)C1c1cccnc1 (stereo not given) | -2
COc1ccc(CC(=O)Nc2c(C)cc(C)cc2C)cc1 | -5
O=C1NC(=S)S/C1=C/C=C/c1ccccc1Cl | 9
CC(C)(C)c1cc(Br)ccc1OCC(=O)Nc1ccccc1 | 0
CCOc1ccccc1N1C(=O)c2ccc(C(=O)Nc3ccc(Br)cc3C(=O)O)cc2C1=O | -3
CCC1(C2CCN(C(=O)C#Cc3ccccc3)CC2)NC(=O)N(Cc2ccc3c(c2)OCO3)C1=O (stereo not given) | 4
Cc1ccc(S(=O)(=O)Nc2c(C)cc(C)cc2Cl)cc1 | 0
COCCc1nc2ccc(C(=O)N(C)Cc3cccc4ccccc34)cc2o1 | -3
COc1ccc(OCC(=O)NCc2cccnc2N2CCOCC2)cc1 | 4
